{
  "source": "PubChem BioAssay AID624034",
  "about": "(National Center for Advancing Translational Sciences (NCATS), 2012)",
  "note": "Records with an inconclusive call do not appear. The source made the active and inactive calls. The call rests on the fitted dose curve; in most records, active means well fitted inhibition curve with a large enough effect; inconclusive means small, poorly fitted or top-dose-only effect; inactive means flat fitted curve, though single readings scatter.",
  "data": [
    {"molecular_target": "Dual specificity protein kinase CLK4 (Homo sapiens) (UniProt Q9HAZ1)", "sequence (Q9HAZ1 whole entry, looked up)": "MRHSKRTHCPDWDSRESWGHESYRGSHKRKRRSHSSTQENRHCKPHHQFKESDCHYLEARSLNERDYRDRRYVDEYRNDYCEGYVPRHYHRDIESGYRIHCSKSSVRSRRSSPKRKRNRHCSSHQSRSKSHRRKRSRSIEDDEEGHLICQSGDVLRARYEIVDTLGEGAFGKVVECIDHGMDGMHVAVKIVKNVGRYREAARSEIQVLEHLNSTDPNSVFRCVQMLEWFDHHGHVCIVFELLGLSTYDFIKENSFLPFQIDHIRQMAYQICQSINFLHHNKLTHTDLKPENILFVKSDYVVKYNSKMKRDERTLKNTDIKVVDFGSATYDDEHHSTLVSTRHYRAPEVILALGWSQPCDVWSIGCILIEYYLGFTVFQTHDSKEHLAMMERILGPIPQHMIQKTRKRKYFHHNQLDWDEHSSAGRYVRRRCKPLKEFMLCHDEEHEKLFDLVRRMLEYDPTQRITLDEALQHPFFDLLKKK", "test": "Reaction Biology data for inhibitors of CLK4: Probe SAR", "conditions": "Reaction Biology CLK4 kinase assay, 10 uM ATP; series mostly up to 10 µM; activity change, negative = inhibition: at the top concentration", "text": "Alternative splicing of pre-mRNAs plays a major role in the regulation of eukaryotic gene expression. Alternative splicing is now thought to be one of the primary reasons for the complexity of higher organisms leading to an average of three protein isoforms per gene. Aberrant splicing can lead to a number of diseases and is known to play a role in rare genetic diseases such as progeria syndrome. Hutchinson-Gilford Progeria Syndrome (HGPS) is a pediatric premature aging disease caused by a spontaneous mutation in the lamin A/C (LMNA) gene due to a single point mutation in the lamin A gene effecting 1 in 4 million people. To identify both specific splicing modulators of the lamin A gene as well as general splicing modulators, a cell-based HTS assay was developed using a minigene reporter system (AIDs, 1459 & 1487). […] This AID summarizes the characterization of lead compounds in Clk4. NIH Molecular Libraries Probe Production Centers Network [MLPCN] NIH Chemical Genomics Center [NCGC] MLPCN Grant: MH084827 Assay Submitter (PI): Tom Misteli\nCompound IC50s were determined at Reaction Biology (http://www.reactionbiology.com) with ten concentration points starting at 10 uM in the assay using a 3-fold dilution series. The control compound staurosporine was also tested in the 10-dose IC50 mode with the same 3-fold serial dilution, again starting at 10 uM. All kinase reactions were performed using 10 uM ATP in the assay. 100% activity was taken from kinase reactions with DMSO alone (the vehicle used for compound stock solutions).", "values": [
      {"smiles": "FC(F)(F)c1cc(Br)cc(Nc2nccc(-c3ccc4c(c3)OCO4)n2)c1", "Potency": "85.5 nM (active)"},
      {"smiles": "Cc1nc(CN(C)c2ncnc3ccc(-c4ccc5[nH]ncc5c4)cc23)cs1", "Potency": "37.7 nM (active)"},
      {"smiles": "Clc1ccc(CNc2nccc(-c3ccc4[nH]ncc4c3)n2)cc1Cl", "Potency": "30.3 nM (active)"},
      {"smiles": "c1cc(-c2ccc3c(c2)OCO3)nc(Nc2ccc3c(c2)OCO3)n1", "Potency": "74.8 nM (active)"},
      {"smiles": "Cc1c(-c2ccnc(NCc3cccnc3)n2)sc(=O)n1C", "Potency": "87.8 nM (active)"},
      {"smiles": "Clc1ccc(CNc2nccc(-c3ccc4cn[nH]c4c3)n2)cc1Cl", "Potency": "123 nM (active)"},
      {"smiles": "O=[N+]([O-])c1cc(Nc2nccc(-c3ccc4c(c3)OCO4)n2)cc(C(F)(F)F)c1", "Potency": "23.1 nM (active)"},
      {"smiles": "Brc1cc(Br)cc(CNc2nccc(-c3ccc4c(c3)OCO4)n2)c1", "Potency": "9.4 nM (active)"},
      {"smiles": "Clc1cc(Cl)cc(CNc2ncncc2-c2ccc3c(c2)OCO3)c1", "Potency": "68.2 nM (active)"},
      {"smiles": "COc1ccc(-c2ccnc(NCc3ccc(Cl)c(Cl)c3)n2)cc1OC", "activity change, negative = inhibition": "-40.9% (inactive)"},
      {"smiles": "Cc1nc(CN(C)c2ncnc3ccc(-c4ccc5c(c4)OCO5)cc23)cs1", "Potency": "15.9 nM (active)"},
      {"smiles": "Clc1ccc(CNc2ncncc2-c2ccc3c(c2)OCO3)cc1Cl", "Potency": "526 nM (active)"},
      {"smiles": "FC(F)(F)c1cccc(Nc2nccc(-c3ccc4c(c3)OCO4)n2)c1", "Potency": "41.7 nM (active)"},
      {"smiles": "c1cncc(CNc2nccc(-c3ccc4c(c3)OCO4)n2)c1", "Potency": "15.9 nM (active)"},
      {"smiles": "c1cncc(CNc2ccnc(-c3ccc4cn[nH]c4c3)n2)c1", "Potency": "1290 nM (active)"},
      {"smiles": "COc1ccc(-c2ccnc(NCc3ccc(Cl)cc3)n2)cc1", "Potency": "319 nM (active)"},
      {"smiles": "c1cncc(CNc2nccc(-c3ccc4[nH]ncc4c3)n2)c1", "Potency": "60 nM (active)"},
      {"smiles": "COc1ccc(-c2ccnc(NCc3ccc(Cl)c(Cl)c3)n2)cc1", "Potency": "91.7 nM (active)"},
      {"smiles": "COc1cccc(-c2ccnc(NCc3ccc(Cl)c(Cl)c3)n2)c1", "Potency": "3860 nM (active)"},
      {"smiles": "Brc1ccc(CNc2nccc(-c3ccc4c(c3)OCO4)n2)cc1Br", "Potency": "17.7 nM (active)"},
      {"smiles": "c1nc(NCC2CCCO2)c2cc(-c3ccc4c(c3)OCO4)ccc2n1", "note": "(configuration not stated)", "Potency": "50.1 nM (active)"},
      {"smiles": "Clc1ccc(CNc2nccc(-c3ccc4c(c3)OCCO4)n2)cc1Cl", "Potency": "13.1 nM (active)"},
      {"smiles": "Clc1ccc(CNc2nccc(-c3ccc4c(c3)OCO4)n2)cc1Cl", "Potency": "14.4 nM (active)"},
      {"smiles": "c1cncc(CNc2ccnc(-c3ccc4[nH]ncc4c3)n2)c1", "Potency": "574 nM (active)"},
      {"smiles": "COc1cccc(-c2ccnc(NCc3ccc(Cl)cc3)n2)c1", "Potency": "6810 nM (active)"},
      {"smiles": "Cc1nc(CNc2ncnc3ccc(-c4ccc5c(c4)OCO5)cc23)cs1", "Potency": "25 nM (active)"},
      {"smiles": "Cc1c(-c2ccnc(NCc3ccc(Cl)cc3)n2)sc(=O)n1C", "Potency": "273 nM (active)"}
    ]}
  ]
}
